# Several values for one entry are separate records, joined by “and”; a condition that tells them apart may be missing. Equal values may be shown once. Out of some 220,000 compounds screened, about 2,100 (0.95%) were called active.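 How the source made its calls: active means compounds that cut the binding signal by more than half at the single screening dose; inactive means the rest.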 Only a selection was taken, and actives are over-represented in it overall.
# Biological target: Induced myeloid leukemia cell differentiation protein Mcl-1 (Homo sapiens) (UniProt Q07820)
# Sequence (Q07820 whole entry, looked up): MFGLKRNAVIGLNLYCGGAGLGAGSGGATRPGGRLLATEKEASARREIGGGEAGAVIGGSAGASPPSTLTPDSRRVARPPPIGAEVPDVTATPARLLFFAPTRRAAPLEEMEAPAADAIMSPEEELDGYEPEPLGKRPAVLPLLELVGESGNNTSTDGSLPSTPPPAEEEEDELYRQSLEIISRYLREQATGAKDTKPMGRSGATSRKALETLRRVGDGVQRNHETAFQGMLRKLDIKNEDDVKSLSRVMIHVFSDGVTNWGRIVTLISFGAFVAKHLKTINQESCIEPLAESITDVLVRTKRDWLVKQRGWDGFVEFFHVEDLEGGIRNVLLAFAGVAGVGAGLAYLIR
# Experiment: Mcl-1/Bid binding inhibitors, primary screen, biochemical, TR-FRET, 1536-well (AID 1021);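 further: His-tagged Mcl-1 with europium anti-His antibody binding Bid BH3 peptide; 0% = Mcl-1 plus peptide wells and 100% = peptide-only wells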
# Details: TR-FRET Mcl-1/Bid-Dy647 peptide binding, at 21.7 µM, active compounds read high
row,SMILES,inhibition
1,Cc1nn(-c2ccccc2)c2c1C(c1cccc([N+](=O)[O-])c1)N(c1ccccc1)C(=O)N2 (centres undefined),-12.3% (inactive)
2,O=C(O)CSCC(=O)Nc1cccc(C(F)(F)F)c1,-0.04% (inactive)
3,Fc1ccc(NC(=S)N2CCc3[nH]c4ccccc4c3C2)cc1,-6.12% (inactive)
4,CCO[C@@H]1OC(C(=O)NCc2nc3ccccc3[nH]2)=C[C@H](C2CCCCC2)[C@H]1CCCO,5.02% (inactive)
5,O=C(Cn1nnc(-c2ccccc2)n1)NCc1ccccc1,-1.82% (inactive)
6,NC1=NC(=O)S/C1=C\c1ccc(O)cc1,-45.3% (inactive)
7,CC(=O)NC(CC(=O)O)c1ccc(F)cc1 (centres undefined),-2.56% (inactive)
8,CCC(=O)/C=C1\Sc2ccccc2N1CC,-12.9% (inactive)
9,Cc1ccc(N2CCN(C3=NC(=O)/C(=C\c4cccs4)S3)CC2)cc1,97.7% (active)
10,CNC(=O)c1cccc2nc3ccccc3nc12,-18.3% (inactive)
11,Cc1c(C(=O)Nc2ccccc2)sc2nc3n(c(=O)c12)CCCCC3,-9.14% (inactive)
12,O=C(O)/C=C/c1cn(Cc2ccccc2)nc1-c1cccs1,-0.35% (inactive)
13,COc1ccc(-n2c(C)nc3c(cnn3-c3ccccc3)c2=O)cc1,-3.33% (inactive)
14,Cc1ccc2c(c1)C1CN(C)CCC1N2C(=S)Nc1ccc(OC(F)F)cc1 (centres undefined),-15.3% (inactive)
15,COc1ccc2[nH]c(=S)cc(C)c2c1,-43.7% (inactive)
16,COC(=O)N/N=C/c1ccc(-c2ccc(Cl)c(Cl)c2)o1,15.5% (inactive)
17,CCOC(=O)Nc1ccc2c(c1)N(C(=O)CCN1CCN(CCO)CC1)c1ccccc1CC2,51.3% (active)
18,O=C(NNC1=C(C(=O)C(F)(F)F)CCC1)c1ccncc1,-42.6% (inactive)
19,OCC1(Cc2ccccc2C(F)(F)F)CCN(Cc2cccc3cnccc23)CC1,-14.6% (inactive)
20,CN(C)/C=C(/C(=O)c1ccccc1Cl)S(C)(=O)=O,-0.7% (inactive)
21,CN(c1ccccc1)S(=O)(=O)c1ccc(Cl)c(C(=O)OCC(=O)NCc2ccco2)c1,-33.3% (inactive)

row,SMILES,inhibition
1,O=c1[nH]c2ccccc2n2c(-c3ccccc3)nnc12,64.9% (active)
2,Oc1ccc(-c2nncn2-c2ccccc2)cc1,-19.8% (inactive)
3,O=C(Oc1cccc(N2C(=O)C3C4c5ccccc5C(c5ccccc54)C3C2=O)c1)c1ccco1 (centres undefined),92% (active)
4,Cc1cc(/C=C2/C(=N)N3C(=NC2=O)SN=C3S(C)(=O)=O)c(C)n1-c1ccccc1,-35.9% (inactive)
5,CCN(CC)CCCN=C(N)N,-18.1% (inactive)
6,Cc1cccn2c(CN(C)C3CCCc4ccccc43)c(C(=O)N3CCOCC3)nc12 (centres undefined),54.6% (active)
7,O=C(Nc1cccnc1)c1cc2cc(Br)ccc2oc1=O,59.5% (active)
8,COc1ccc(Cl)cc1C(=O)NCc1cn(C)nc1C,-17.2% (inactive)
9,Cc1ccc(N2CCN(/N=C/c3cccs3)CC2)cc1,-7.6% (inactive)
10,CC1(C)OC(=O)N2CCc3ccccc3C21C (centres undefined),6.73% (inactive)
11,COc1cccc(NC(=O)CN(C)C(C)C(=O)Nc2ccc(C#N)cc2)c1 (centres undefined),-15.1% (inactive)
12,Cc1ccc(-c2cc(C(=O)NCc3cn(C)nc3C)c3cc(Br)ccc3n2)cc1,57.4% (active)
13,Cc1ccc(COc2ccc(C(=O)NN)cc2)cc1,67.1% (active)
14,O=C(NCc1ccc2c(c1)OCO2)c1sccc1Br,-8.46% (inactive)
15,COc1ccc2[nH]c3c(=O)n(Cc4ccco4)cnc3c2c1,72.9% (active)
16,N#Cc1c(NCCO)ccc([N+](=O)[O-])c1NCCO,-25.7% (inactive)
17,CCn1c(COc2ccccc2)nnc1SCC(=O)NCc1ccco1,-25.4% (inactive)
18,COC(=O)NNC1=CC(=O)CC(C)(C)C1,-13.6% (inactive)
19,C#CCOCCOCCOCCNc1nc(N2CCN(C(=O)C(Cc3ccc(O)cc3)n3cc(C(N)CC(C)C)nn3)CC2)nc(N2CCN(C(=O)C(Cc3ccc(O)cc3)n3cc(C(N)C(C)CC)nn3)CC2)n1 (centres undefined),-1.6% (inactive)
20,COc1ccccc1Cn1c(CO)nc2ccccc21,-24.8% (inactive)
21,CS(=O)(=O)c1ccc2nc(NC(=O)c3ccc(N4CCCC4=O)cc3)sc2c1,-53.4% (inactive)

row,SMILES,inhibition
1,O=S(=O)(c1ccc(-c2ccccc2)cc1)N1CCCC1,-19.2% (inactive)
2,COc1ccc(C(=O)C2CCCN(Cc3ccc4nonc4c3)C2)c(C)c1 (centres undefined),-14.3% (inactive)
3,Oc1ccccc1N1CCN(c2ncnc3sc(-c4ccccc4)cc23)CC1,-18.1% (inactive)
4,Cc1ccc(C(=O)OC2=CC(=O)CC(C)(C)C2)cc1,89.4% (active)
5,CCC(CC)C(=O)N1CC(=O)Nc2ccc(Br)cc2C1c1ccccc1 (centres undefined),-3.97% (inactive)
6,O=C(N/N=C/c1ccc(Br)o1)c1cncc(Br)c1,-13.1% (inactive)
7,S=C(NNC(=S)NC1CC2C=CC1C2)NC1CC2C=CC1C2 (centres undefined),-96.2% (inactive)
8,CN(NC(=O)C1CC(=O)N(c2ccccc2)C1)C1=NS(=O)(=O)c2ccccc21 (centres undefined),-8.25% (inactive)
9,Oc1c(Cl)cc(Cl)c(Cl)c1Cc1c(O)c(Cl)cc(Cl)c1Cl,100% (active)
10,CCOC(=O)c1cc2c(=O)[nH]c(C(Cl)(Cl)Cl)nc2o1,52% (active)
11,COc1ccc(OC)c(C2N(c3ccccn3)C(=O)C3CCCN32)c1 (centres undefined),51.8% (active)
12,NS(=O)(=O)c1cccc(NC(=O)COC(=O)/C=C/c2ccco2)c1,-10.4% (inactive)
13,NC(=O)c1ccc(NC(=O)COC(=O)C(Cc2ccccc2)NC(=O)c2ccccc2)cc1 (centres undefined),-18.9% (inactive)
14,Cc1ccc(-c2nc(SCC(=O)Nc3ccccc3OC(F)F)c3c(C)c(C(=O)O)sc3n2)cc1,79.3% (active)
15,Cn1nc(C(F)(F)F)c(-c2ccc(F)cc2)c1NC(=O)CSCC(=O)O,-12.6% (inactive)
16,CCN1C(=O)/C(=C2/Sc3ccccc3N2CCCS(=O)(=O)O)SC1=S,-30.2% (inactive) and -29.9% (inactive)
17,CS(=O)(=O)c1ccc2nc(NC(=O)CN3CCCCCC3)sc2c1,55.1% (active)
18,O=C(Oc1cccnc1)c1cc2ccccc2oc1=O,19.8% (inactive)
19,COc1ccc(CNC2CCCCC2)cc1,64.1% (active)
20,CCOC(=O)c1c(NC(=S)NC)sc2c1CCCC2,-22.5% (inactive)
21,Cc1cc(C)c(C2C3=C(Nc4c2c(C)nn4-c2ccccn2)c2ccccc2C3=O)c(C)c1 (centres undefined),-27.1% (inactive)

row,SMILES,inhibition
1,COc1ccc(OC)c(Nc2nc3ccccc3n3cnnc23)c1,-7.62% (inactive)
2,Cc1nn(C)c(C)c1Sc1ccccc1N,-33.5% (inactive)
3,CCOC(=O)CNC(=O)CSc1nnc(-c2cccc(OC)c2)n1CC,-3.85% (inactive)
4,O=c1[nH]c2cccnc2n1-c1ccc([N+](=O)[O-])cc1,-13.5% (inactive)
5,COc1ccccc1NC(=O)/C=C/C(=O)O,-31.9% (inactive)
6,O=C(C1CCCO1)N(c1ccc(F)cc1)C1C=CS(=O)(=O)C1 (centres undefined),-15.9% (inactive)
7,COCCCNc1nc2c(-c3cccc(C(F)(F)F)c3)nnn2c2ccccc12,-13.1% (inactive)
8,CCNC(=O)NC(=O)C(C)OC(=O)C1CCN(S(=O)(=O)c2ccccc2F)CC1 (centres undefined),-21.6% (inactive)
9,CCOc1cc2c(cc1OCC)C(C(=O)O)C(c1ccc(OC)c(O)c1)N(C)C2=O (centres undefined),-21.7% (inactive)
10,CCCNC(=O)NC(=O)COC(=O)CC(NC(N)=O)c1ccc(Cl)cc1 (centres undefined),-14.2% (inactive)
11,O=[N+]([O-])c1cccc(Nc2c3ccccc3nc3ccccc23)c1,-10.4% (inactive)
12,COc1ccccc1C(=O)NNC(=O)c1ccc(NC(=O)c2ccccc2)cc1,-23.3% (inactive)
13,CCCCc1nnc(NC(=O)CSc2nc(N)cc(=O)[nH]2)s1,-5.95% (inactive)
14,C#CCOCCOCCOCCNc1nc(N2CCN(C(=O)[C@H](CCC(=O)O)n3cc(C(N)CO)nn3)CC2)nc(N2CCN(C(=O)[C@H](Cc3ccc(O)cc3)n3cc(C(N)[C@H](C)CC)nn3)CC2)n1 (some centres undefined),62.7% (active)
15,Cc1ccc(NC(=O)c2nc[nH]c2C(=O)N[C@@H](CCCCNC(=O)OC(C)(C)C)C(=O)OC(C)(C)C)cc1,-46.2% (inactive)
16,CC(=O)Nc1cccc(/C(C)=N/NC(=O)c2ccccc2Cl)c1,-9.47% (inactive)
17,COc1ccc(CCNc2cc(C)nc3c(-c4ccc(Cl)cc4)c(C)nn23)cc1OC,5.91% (inactive)
18,CCN1C(=O)/C(=c2\s/c(=C3\Sc4ccccc4N3C)c(=O)n2C)N(C)C1=S,79.2% (active)
19,O=C(CCCl)Nc1ccc(S(=O)(=O)NCc2ccco2)cc1,-69.5% (inactive)
20,COc1cc(/C=N/NC(=O)CCc2n[nH]c(=O)[nH]c2=O)ccc1O,-25.6% (inactive)
21,Cc1ccc(S(=O)(=O)/N=S(\C)C(C)C)cc1 (centres undefined),89.4% (active)

# Source: PubChem BioAssay AID1021 (Emory University Molecular Libraries Screening Center, 2008)
